Data reported in PubChem BioAssay (NCATS).
Inconclusive results are not listed. Active and inactive are the calls of the source. Calls follow the shape of the dose curve; as a rule, active = well fitted cell-killing curve with a large enough effect; inconclusive = small, poorly fitted or top-dose-only effect, or effect the other way; inactive = no such curve, though single readings can be large or run the other way.

Assay: Viability qHTS for spleen associated tyrosine kinase inhibitor (SYKi) drug resistant MV4-11 cells (AID 1963824); also: nearly all actives have a fitted effect of over 35% in size
Details: SYKi-resistant MV4-11 viability, CellTiter-Glo, 72 h; series mostly up to 45 µM
How it was run: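 SYK-inhibitor-resistant MV4-11 AML cells were seeded at 500 per well onto compound and cultured 72 hours (37 °C, 5% CO2). CellTiter-Glo was then added, and after 10 min at room temperature, luminescence gave viability.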
Potency is read from the fitted curve at half-maximal effect.

Compound	Potency
CC(=O)O[C@@H]1[C@@H](CO)O[C@@](CO)(O[C@H]2O[C@H](COC(=O)/C=C/c3ccccc3)[C@@H](O)[C@H](O)[C@H]2O)[C@H]1O	inactive
C[C@@H]1O[C@@H](O[C@H]2[C@@H](OC(=O)[C@]34CCC(C)(C)CC3C3=CCC5[C@@]6(C)C[C@H](O)[C@H](O[C@@H]7O[C@H](CO)[C@@H](O)[C@H](O)[C@H]7O[C@@H]7OC[C@@H](O)[C@H](O)[C@H]7O)[C@@](C)(C(=O)O)C6CC[C@@]5(C)[C@]3(C)CC4)OC[C@H](O)[C@@H]2O)[C@H](O)[C@H](O)[C@H]1O[C@@H]1OC[C@@H](O)[C@H](O)[C@H]1O (some centres not stated)	1.38 µM (active)
C#CCOc1ccc2c(c1)c(-c1ccc(C(C)C)cc1)nc(=O)n2C(C)C	9.2 µM (active)
COc1ccc2c(c1)C(c1ccc(F)cc1)=C(CN1CCCC1)CO2	20.9 µM (active)
COc1ccc2c(c1O[C@H]1CCNC1)CCC2	inactive
Cc1ccc(S(=O)(=O)Nc2ccccc2N2CCCCC2)s1	18.4 µM (active)
COc1ccc2cc(C(C)C(=O)Oc3ccc(C(N)=S)cc3)ccc2c1 (configuration not stated)	inactive
OC[C@@]1(O)CO[C@H](OC[C@H]2O[C@@H](OC(CCCCc3ccc(O)cc3)CCc3ccc(O)cc3)[C@H](O)[C@@H](O)[C@@H]2O)[C@@H]1O (some centres not stated)	inactive
[2H]C([2H])([2H])C(OC(=O)[C@H](C)N[P@](=O)(OC[C@H]1O[C@@H](n2ccc(=O)[nH]c2=O)[C@](C)(F)[C@@H]1O)Oc1ccccc1)C([2H])([2H])[2H]	9.2 µM (active)
C[C@]12CC/C(=N\OCC(=O)O)C=C1CC[C@@H]1[C@@H]2[C@@H](O)C[C@@]2(C)[C@H]1CC[C@]2(O)C(=O)CO	inactive
CC1=CC2C(CC1OC1OC(CO)C(O)C(O)C1O)C(C)CC(=O)C2C(C)C (configuration not stated)	inactive
CC(C)n1cnc2c(Nc3cccc(Cl)c3)nc(NCCO)nc21	1.84 µM (active)
Cc1ccc(S(=O)(=O)NCc2ccc(C(=O)NCCN(Cc3ccccc3)C(C)C)cc2)cc1	14.6 µM (active)
O=C(/C=C/c1ccc(O)cc1)OC[C@H]1O[C@@H](OC(=O)/C=C/c2ccccc2)[C@H](O)[C@@H](O)[C@@H]1O	inactive
CC(NC(=O)c1ccccc1N)C(=O)O (configuration not stated)	inactive
C=C1C(OC2OCC(O)C(O)C2O)CC2C(C)(C)C(O)CCC2(C)C1CC/C(C)=C\CO (configuration not stated)	7.09 µM (active)
CC(C)(C)n1nc(Cc2cccc([N+](=O)[O-])c2)c2c(N)ncnc21	5.17 µM (active)
